Assay results from PubChem BioAssay (Tox21).
Inconclusive results are not listed. Activity calls are given as the source filed them. Unless noted, calls follow the shape of the dose curve; as a rule, active = well fitted curve in the direction sought with a large enough effect in the repeat runs; inconclusive = weak or mixed curves; inactive = flat fitted curve, though single readings scatter.

Tests used:
[1] = qHTS assay to test for compound auto fluorescence at 460 nm (blue) in HEK293 cell free culture (AID 720681)
Outline: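 Test compounds were pinned into cell-free culture medium (DMEM with 10% FBS) and fluorescence was read directly at Ex/Em 405/460 nm. Signals were expressed as fluorescence equivalents of triamterene, with DMSO vehicle as control.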

[2] = qHTS assay to test for compound auto fluorescence at 590 nm (red) in HEK293 cell free culture (AID 720683)
Outline: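 Tox21 10K library compounds were pinned into cell-free DMEM with 10% FBS and fluorescence was read at excitation 540 nm. Activity is expressed as Rose Bengal sodium equivalency.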

[3] = qHTS assay to test for compound auto fluorescence at 590 nm (red) in HepG2 cell free culture (AID 720684)
Outline: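 Measured in medium alone (MEM containing 10% FBS) following pintool addition of compound; emission at 590 nm with 540 nm excitation, referenced to Rose Bengal sodium.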

[4] = qHTS assay to test for compound auto fluorescence at 460 nm (blue) in HepG2 cell free culture (AID 720685)
Outline: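 Compound (23 nL) or DMSO pinned into cell-free MEM with 10% FBS; blue fluorescence read at 405/460 nm excitation/emission, expressed as auto-fluorescence equivalency to triamterene.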

[5] = qHTS assay to test for compound auto fluorescence at 535 nm (green) in HepG2 cell free culture (AID 720686)
[6] = qHTS assay to test for compound auto fluorescence at 460 nm (blue) in HepG2 cells (AID 720687)
Outline: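 Cells (2,000/well in MEM with 10% FBS) attached overnight at 37 C, then were exposed to compound or DMSO for 1 hr at 37 C, 5% CO2. Fluorescence read at Ex/Em 405/460 nm, expressed as triamterene-equivalent signal.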

[7] = target: Glucocorticoid receptor (Homo sapiens) (UniProt P04150); experiment: qHTS assay to identify small molecule antagonists of the glucocorticoid receptor (GR) signaling pathway (AID 720692; active = well fitted inhibition curve with a large enough effect in the signal ratio in the repeat runs, not every such curve was filed as active; the % refers to the signal ratio)
Outline: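 Fluorescence from cleaved LiveBLAzer B/G FRET substrate reports GRE-driven beta-lactamase in HeLa cells; compounds are tested against 5 nM dexamethasone (final) over 18 h at 37 C, substrate incubation 2 h at room temperature.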

[8] = qHTS assay to test for compound auto fluorescence at 535 nm (green) in HEK293 cell free culture (AID 720682)
Outline: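 Each library compound, or DMSO control, is added by pintool to medium alone, comprising DMEM and 10% FBS. Emission at 535 nm following 485 nm excitation is quantified against fluorescein.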

[9] = target: Glucocorticoid receptor (Homo sapiens) (UniProt P04150); experiment: qHTS assay to identify small molecule agonists of the glucocorticoid receptor (GR) signaling pathway (AID 720691; active = well fitted activation curve with a large enough effect in the signal ratio in the repeat runs, not every such curve was filed as active; the % refers to the signal ratio; also: potency is read from the fitted curve at half-maximal effect); settings: GR-bla HeLa, beta-lactamase reporter ratio, 18 h; activation: at 62.4 µM (top of the series)
Outline: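 Beta-lactamase reporter activity, read as fluorescence intensity, was measured in GR-bla HeLa cells exposed to compounds for 18 h at 37 C and then loaded with LiveBLAzer B/G FRET substrate for 2 h at room temperature.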

Measured: Potency

Chain of Glucocorticoid receptor (Homo sapiens) (P04150 whole entry, looked up): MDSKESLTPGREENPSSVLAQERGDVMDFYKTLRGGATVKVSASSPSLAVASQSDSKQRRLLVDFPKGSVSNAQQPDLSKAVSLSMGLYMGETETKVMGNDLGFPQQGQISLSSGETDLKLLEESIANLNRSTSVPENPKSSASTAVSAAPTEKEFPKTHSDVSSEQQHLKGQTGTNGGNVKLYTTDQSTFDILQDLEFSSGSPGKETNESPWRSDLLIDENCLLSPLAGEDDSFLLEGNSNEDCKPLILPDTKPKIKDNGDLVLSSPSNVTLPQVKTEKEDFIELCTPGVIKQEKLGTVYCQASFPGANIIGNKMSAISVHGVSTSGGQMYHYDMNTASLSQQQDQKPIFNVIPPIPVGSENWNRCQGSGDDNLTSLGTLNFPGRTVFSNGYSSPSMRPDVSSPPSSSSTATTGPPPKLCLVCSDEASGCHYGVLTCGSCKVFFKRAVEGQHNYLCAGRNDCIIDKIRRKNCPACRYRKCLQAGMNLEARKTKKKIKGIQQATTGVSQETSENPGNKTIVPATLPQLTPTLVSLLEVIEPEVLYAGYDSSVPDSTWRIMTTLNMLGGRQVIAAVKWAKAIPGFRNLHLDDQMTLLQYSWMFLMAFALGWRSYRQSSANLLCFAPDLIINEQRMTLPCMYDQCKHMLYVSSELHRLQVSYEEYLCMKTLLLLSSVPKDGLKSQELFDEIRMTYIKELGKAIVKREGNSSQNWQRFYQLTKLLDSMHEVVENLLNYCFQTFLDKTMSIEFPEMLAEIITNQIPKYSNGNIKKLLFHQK

CCc1ncnc2cc(OC)c(OC)cc12
not listed: [8] | [9]
inactive: all other assays above

CC(C)Cc1ccc([C@H](C)C(=O)O)cc1
inactive: all assays above

Nc1c(CC(=O)O)cccc1C(=O)c1ccccc1
inactive: all assays above

CO/N=C(\C(=O)N[C@@H]1C(=O)N2C(C(=O)O)=C(CSc3nc(C)c(CC(=O)O)s3)CS[C@H]12)c1csc(N)n1
not listed: [6] | [7]
inactive: all other assays above

CC1(C)S[C@@H]2[C@H](N3C(=O)C(c4ccccc4)NC3(C)C)C(=O)N2[C@H]1C(=O)O (stereo partly drawn)
not listed: [5] | [7] | [9]
inactive: all other assays above

C=CC1=C(C(=O)O)N2C(=O)[C@@H](NC(=O)/C(=N\O)c3csc(N)n3)[C@H]2SC1 (stereo in doubt)
not listed: [7] | [9]
inactive: all other assays above

Clc1nc(C(Cl)(Cl)Cl)c(Cl)c(Cl)c1Cl
not listed: [7] | [9]
inactive: all other assays above

O=C1CCC(c2ccccc2)(C2CCN(Cc3ccccc3)CC2)C(=O)N1 (stereo not drawn)
not listed: [7]
inactive: all other assays above

CS(=O)(=O)c1ccc([C@@H](CC2CCCC2)C(=O)Nc2cnccn2)cc1Cl
inactive: [2] | [3] | [4] | [5] | [6]

O=C1OC(=O)c2cc(-c3ccc4c(c3)C(=O)OC4=O)ccc21
not listed: [7] | [9]
inactive: all other assays above

C[C@@H]1C[C@H]2[C@@H]3C[C@H](F)C4=CC(=O)C=C[C@]4(C)[C@@]3(Cl)[C@@H](O)C[C@]2(C)[C@H]1C(=O)COC(=O)C(C)(C)C
not listed: [7] | [9]
inactive: all other assays above

CCOc1cc(CC(=O)N[C@@H](CC(C)C)c2ccccc2N2CCCCC2)ccc1C(=O)O
active: [9] 8.11 µM
not listed: [7]
inactive: all other assays above

CSCC[C@H](NC(=O)[C@H](Cc1ccc(OS(=O)(=O)O)cc1)NC(=O)[C@@H](N)CC(=O)O)C(=O)NCC(=O)N[C@@H](Cc1c[nH]c2ccccc12)C(=O)N[C@@H](CCSC)C(=O)N[C@@H](CC(=O)O)C(=O)N[C@@H](Cc1ccccc1)C(N)=O
not listed: [7] | [9]
inactive: all other assays above

CC(=O)Nc1ccc(OC(C)=O)cc1
not listed: [6]
inactive: all other assays above

C[C@@H]1C(=O)NC2=Nc3cccc(Cl)c3CN21
not listed: [5] | [7]
inactive: all other assays above

CON=C1C[C@]2(C[C@@H]3C[C@@H](C/C=C(\C)C[C@@H](C)/C=C/C=C4\CO[C@@H]5[C@H](O)C(C)=C[C@@H](C(=O)O3)[C@]45O)O2)O[C@H](/C(C)=C/C(C)C)[C@H]1C
not listed: [2] | [7] | [9]
inactive: all other assays above

C/C(=C\C(=O)OCCCCCCCCC(=O)O)C[C@@H]1OC[C@H](C[C@@H]2O[C@H]2[C@@H](C)[C@H](C)O)[C@@H](O)[C@H]1O
not listed: [5]
inactive: all other assays above

OCC1(CO)COC(C(Cl)(Cl)Cl)OC1
not listed: [7]
inactive: all other assays above

O=C(O)c1cc(O)c2c(c1)[C@H]([C@H]1c3cc(C(=O)O)cc(O)c3C(=O)c3c(O[C@@H]4O[C@H](CO)[C@@H](O)[C@H](O)[C@H]4O)cccc31)c1cccc(O[C@@H]3O[C@H](CO)[C@@H](O)[C@H](O)[C@H]3O)c1C2=O
not listed: [5] | [8]
inactive: all other assays above
